Experimental data reported in PubChem BioAssay AID624330 (Southern Research Specialized Biocontainment Screening …, 2012).
The whole screen tested about 340,000 compounds, of which about 2,100 (0.62%) were called active.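 The calls were made as follows: active = first-screen hits whose inhibition reached a set limit at any dose in the follow-up dose series; inconclusive = inhibition above the set first-screen limit but never retested; inactive = the rest.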 These entries were drawn from the full list. Measured potencies and affinities stand elsewhere.

These compounds were tested against Rac GTPase-activating protein 1 (Homo sapiens) (UniProt Q9H0H5) (assay: blockers of MgcRacGAP-driven Rac1 GTP hydrolysis – biochemical, ADP Hunter fluorescence, primary and confirmatory, confirmation (AID 624330;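 also: fluorescence reports GDP produced by GAP-driven GTP hydrolysis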)). Settings: MgcRacGAP-stimulated Rac1 GTP hydrolysis, at 30 µM, active compounds read high, GST-tagged Rac1 F28L mutant substrate.
Chain of Rac GTPase-activating protein 1 (Homo sapiens) (Q9H0H5 whole entry, looked up): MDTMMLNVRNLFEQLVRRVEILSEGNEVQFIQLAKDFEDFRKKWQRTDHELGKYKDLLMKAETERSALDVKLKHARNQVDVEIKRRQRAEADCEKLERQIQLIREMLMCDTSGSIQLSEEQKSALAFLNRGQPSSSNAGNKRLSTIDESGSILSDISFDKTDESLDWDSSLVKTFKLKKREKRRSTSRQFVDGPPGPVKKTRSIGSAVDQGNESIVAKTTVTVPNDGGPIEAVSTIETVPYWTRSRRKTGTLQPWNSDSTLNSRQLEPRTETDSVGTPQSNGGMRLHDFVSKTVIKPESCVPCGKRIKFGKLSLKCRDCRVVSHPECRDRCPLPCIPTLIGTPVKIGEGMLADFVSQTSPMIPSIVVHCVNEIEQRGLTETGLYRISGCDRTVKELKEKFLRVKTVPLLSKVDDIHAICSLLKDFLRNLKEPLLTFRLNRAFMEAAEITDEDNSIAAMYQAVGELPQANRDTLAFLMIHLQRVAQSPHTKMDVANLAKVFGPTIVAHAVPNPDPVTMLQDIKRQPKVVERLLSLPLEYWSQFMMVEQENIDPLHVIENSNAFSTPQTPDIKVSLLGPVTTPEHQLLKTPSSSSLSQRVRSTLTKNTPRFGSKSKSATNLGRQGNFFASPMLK

inhibition, inactive:
COCCN(C(=O)CNC(=O)c1cccs1)C(C(=O)NC1CCCC1)c1cccs1 (configuration not stated) 8.07%
COc1ccc(NC(=S)NCCSc2ccc(Cl)cc2)c(OC)c1 -1.73%
CC(=O)Nc1ccc2c3c(cccc13)CC2 3.29%
c1ccc(Nc2ccc3c4c(cccc24)CC3)cc1 16.2%
COCc1[nH][nH]c(=O)c1C=Nc1ccccc1 9.38%
O=[N+]([O-])c1ccccc1N=Nc1ccc(O)cc1 9.07%
O=C(OCc1ccccc1Cl)c1cccnc1Cl -1.97%
CCCCn1c(N)c(N(CCOC)C(=O)C(C)N2C(=O)c3ccccc3C2=O)c(=O)[nH]c1=O (configuration not stated) 0.26%
CC(OC(=O)c1ccc(Cl)c([N+](=O)[O-])c1)C(=O)N1CCN(Cc2ccccc2)CC1 (configuration not stated) 3.69%
CCOc1ccccc1C(=O)NCC(=O)N(C)Cc1ccccc1C 6.49%
COc1ccccc1N(C)S(=O)(=O)c1ccc(C(=O)Nc2cccc(Br)c2)cc1 4.53%
CCc1ccc(-n2c(=O)c3ccccc3n3c(=S)[nH]nc23)cc1 12.2%
COc1cccc(-n2c(=O)c3ccccc3n3c(=S)[nH]nc23)c1 13.7%
CCOC(=O)c1oc2ccccc2c1NC(=O)C(C)(C)C 4.02%
O=C(c1ccccc1)c1ccc(N2CCOCC2)c(F)c1 9.91%
Cc1cccc(C(=O)N2CCC(N3CCC(C(=O)N4CCOCC4)CC3)CC2)c1 7.61%
CCC1Sc2ccccc2N(CC(=O)NC2CC2)C1=O (configuration not stated) -0.26%
Cc1cc(C)cc(N2C(=O)C=CC2=O)c1 1.25%
O=C(O)c1cccc(N2C(=O)C=CC2=O)c1 9.07%
COc1cccc(C(=O)NCC(c2ccco2)N2CCc3ccccc3C2)c1 (configuration not stated) 7.73%
N#CC1=C(S)N(c2ccccc2)C(c2cccs2)NC1=O (configuration not stated) 53%
Cc1cccc(N2C(S)=C(C#N)C(=O)NC2c2ccco2)c1 (configuration not stated) 48.2%
N#CC1=C(S)N(c2ccc(F)cc2)C(c2cccs2)NC1=O (configuration not stated) 38.9%
Cc1ccccc1N1C(S)=C(C#N)C(=O)NC1c1cccs1 (configuration not stated) 39%
COC(=O)c1nnc(-c2ccccc2)nc1OC 4.64%
CCN(CC(=O)Nc1ccccc1C(F)(F)F)C(=O)c1cc(-c2cccs2)nn1-c1ccccc1 1.06%
CCC(=O)OCc1cc(=O)oc2ccc3ccccc3c12 9.78%
O=C(c1cncc(Br)c1)N1CCN(S(=O)(=O)c2ccc3ccccc3c2)CC1 2.91%
Nc1nccnc1C(=O)OCC(=O)NC1CCCc2ccccc21 (configuration not stated) 2.06%
CCN1CCN(c2sc(S(=O)(=O)CC)nc2S(=O)(=O)c2ccc(Cl)cc2)CC1 13.7%
Cc1ccc(C2=N/C(=C\c3cccs3)C(=O)N2Nc2ccccc2)cc1 4.5%
Cc1nccn1CCOc1ccc(Cl)cc1 19.6%
COc1ccc(OCC(O)Cn2ccnc2C)cc1 (configuration not stated) -5.32%
C/C(=N\Nc1nc2ccccc2[nH]1)c1ccc2c(c1)OCCO2 14.6%
C/C(=N\Nc1nc2ccccc2[nH]1)c1ccc([N+](=O)[O-])cc1 9.3%
O=C(Nc1nc2ccccc2[nH]1)c1cccs1 5.07%
C/C(=N\Nc1nc2ccccc2[nH]1)c1ccc2c(c1)OCO2 29.4%
C/C(=N\Nc1nc2ccccc2[nH]1)c1ccccn1 16.1%
C/C(=N\Nc1nc2ccccc2s1)c1cccs1 15.9%
COc1ccc(CN2C(=O)c3cccnc3C2=O)cc1S(=O)(=O)N1CCCCC1 5.59%
CCN1CCN(c2ccc(NC(=O)c3ccccc3F)cc2Cl)CC1 10.3%
O=C(CSc1nc(=O)n2ccccc2n1)N1CCC(Cc2ccccc2)CC1 2.37%
CC(C)Nc1nc(NC2CCCC2)nc(N2CCOCC2)n1 -6.17%
Cc1cccc(NS(=O)(=O)c2cccc(C(=O)N3CCCCCCC3)c2)c1 7.59%
CCOC(=O)C1=C(C)NC(C)=C(C(=O)OCC)C1C(=O)O -2.63%
Oc1ccc(/C=C/c2ccnc3ccccc23)cc1 20.5%
C(=C\c1ccc2ccccc2n1)/c1ccccc1 -0.19%
CN(C)c1ccc(/C=C/c2ccc3ccccc3n2)cc1 10.9%
O=c1[nH]c2ccccc2nc1/C=C/c1ccc(F)cc1 2.77%
O=C(Nc1cccc(S(=O)(=O)NC2=NCCCCC2)c1)c1cc(-c2ccc(Cl)cc2)nc2ccccc12 9.39%
Cc1ccc(-c2nnc(SCC(=O)Nc3nc4c(s3)CCCC4)n2C)cc1 10.7%
Cc1cccc(NC(=O)CCC(=O)N/N=C/c2cc([N+](=O)[O-])ccc2O)c1 5.13%
Cc1ccc(NC(=O)CCC(=O)N/N=C/c2ccccc2O)cc1 -6.53%
COc1ccc(O)c(/C=N/NC(=O)CCC(=O)Nc2cccc(C)c2)c1 6.29%
COc1ccc(O)c(/C=N/NC(=O)CCC(=O)Nc2ccc(C)cc2)c1 5.47%
COc1ccc(N2CCN(C(=O)COC(=O)Cc3ccc(F)cc3)CC2)cc1 17.9%
C[C@@H]1CN([C@H](C)CO)C(=O)CCCn2nncc2CO[C@H]1CN(C)Cc1ccc(O)cc1 7.18%
O=C(c1cc(-c2ccco2)on1)N1CCOCC1 2.62%
Cn1c(SCC(=O)N2CCOCC2)nnc1-c1ccco1 -0.83%
Cc1cccc(N2C(=O)C(O)=C(C(=O)c3cccs3)C2c2ccc(F)cc2)n1 (configuration not stated) 11.6%
CC1CCN(CC(=O)Nc2cc(C(F)(F)F)ccc2Cl)CC1 6.71%
O=C(CC(=O)c1ccccc1)Nc1cc(C(F)(F)F)ccc1Cl -0.8%
COc1ccc(OC)c(NC(=O)CC2(CC(=O)O)CCCC2)c1 5.41%
O=C(Nc1cccc(-n2cnnn2)c1)c1cc2ccccc2o1 0.98%
CC(=O)Nc1cccc(-c2csc(NCc3ccco3)n2)c1 15.4%
CC(=O)Nc1ccc(-c2csc(NCc3ccccc3)n2)cc1 8.92%
N/C(=N\OC(=O)c1ccco1)c1cccc([N+](=O)[O-])c1 6.07%
CCn1cc(Cl)c(C(=O)Nc2nccs2)n1 1.45%
C=C(C)CSc1nnc(-c2ccc(OC)cc2)n1N 5.76%
O=C(O)c1ccc(C=NNC(=O)c2ccccc2NS(=O)(=O)c2cccs2)cc1 7.04%
O=C(N/N=C/c1cccc(C(F)(F)F)c1)c1ccc(O)cc1 6.36%
O=C(N/N=C/c1ccc(C(F)(F)F)cc1)c1ccc(O)cc1 8.28%
CC(C)(C)c1cc(C(=O)N/N=C/c2ccccc2O)n(-c2ccccc2)n1 2.15%
CC(C)(C)c1cc(C(=O)N/N=C/c2ccc(F)cc2)n(-c2ccccc2)n1 6.73%
O=C(Nc1ccccc1C(=O)N/N=C/c1ccco1)c1ccccc1 7.26%
O=C(Nc1ccccc1C(=O)N/N=C/c1ccncc1)c1ccccc1 9.96%
O=C(NN=Cc1ccc(F)cc1)c1ccccc1NS(=O)(=O)c1cccs1 5.29%
O=C(CSc1nnc(C2CC2)n1-c1ccccc1)NC1CCS(=O)(=O)C1 (configuration not stated) -2.5%
CCOC(=O)c1cc(C)nn1-c1nc(Cl)cc(OC)n1 5.27%
COC(=O)c1ccccc1NC(=O)Oc1ccc(C(C)C)cc1 8.33%
Cc1ccc(NS(=O)(=O)c2ccc(-n3cccn3)cc2)nc1 4.91%
COc1ccc(S(=O)(=O)N2CCCCC2)cc1NC(=O)C1CSC2(C)CCC(=O)N12 (configuration not stated) 5.04%
CC(C)(C)C(=O)NC(=S)NNC(=O)C(c1ccccc1)c1ccccc1 6.5%
O=C(O)CC/C(=N/NC(=O)CNC(=O)c1ccc2c(c1)OCCO2)c1ccccc1 3.51%
CCOC(=O)C(=O)Nc1cccc(C(=O)OCC)c1 -6.93%
COc1ccc(/C=N/NC(=O)Nc2cccc3nsnc23)cc1 -1.96%
O=C(NN=Cc1c(F)cccc1F)c1ccccc1NS(=O)(=O)c1cccs1 3.9%
CC(NC(=O)c1ccccc1)C(=O)N/N=C/c1ccc(O)cc1 (configuration not stated) 27%
COc1ccc(C=NNC(=O)c2ccccc2NS(=O)(=O)c2cccs2)cc1O 12.1%
COc1ccc(/C=N/NC(=O)Nc2cccc3nsnc23)cc1OC 6.64%
COc1ccccc1/C=N/NC(=O)C(NC(=O)c1ccccc1)=C(C)C 4.44%
O=C(NN=Cc1cc(Br)c(O)c(Br)c1)c1ccccc1NS(=O)(=O)c1cccs1 15.4%
COc1cc(C=NNC(=O)c2ccccc2NS(=O)(=O)c2cccs2)cc(OC)c1O 9.93%
COc1ccc(-c2cc(-c3ccccc3)nc(N3CCCC3)n2)cc1OC 3.15%
Cc1cc(C)c(C)c(S(=O)(=O)NCCCN2CCCC2=O)c1C 5.47%
CC(C)(C)c1ccc(N2C(=O)CC(c3ccccc3)C2=O)cc1 (configuration not stated) 4.86%
Cc1nc(N2CCN(C(=O)c3ccco3)CC2)c(C#N)c2c1CCCC2 5.84%
